Measurements reported in PubChem BioAssay (Tox21).
Records with an inconclusive call do not appear. Active and inactive are the calls of the source. Unless noted, calls come from the whole dose curve; as a rule, active = well fitted curve in the direction sought with a large enough effect in the repeat runs; inconclusive = weak or mixed curves; inactive = no such curve, though single readings can be large; an effect the other way counts as inactive or inconclusive.

How the values were obtained:
[1] = qHTS assay to identify small molecule antagonists of the vitamin D receptor (VDR) signaling pathway - cell viability counter screen (AID 743225); note: nearly all actives have a fitted effect of over 50% in size
In short: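 Cells (VDR-UAS-bla HEK 293T) are plated, rested 4 h at 37C, dosed with compound and 3 nM final 1-alpha,25-dihydroxy vitamin D3, and incubated 16 h. Viability is taken from CellTiter-Glo luminescence in the reporter wells.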

[2] = qHTS assay to identify small molecule agonists of the NFkB signaling pathway (AID 1159509; active = well fitted curve in the direction sought with a large enough effect in the signal ratio in the repeat runs, not every such curve was filed as active; the % refers to the signal ratio)
In short: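 NFkB-bla ME-180 cells carry a beta-lactamase reporter under an NF-kB response element. They were plated overnight, then exposed to compounds for 5 h at 37 C. Read-out is LiveBLAzer FRET after 1.5 hr at room temperature (405 nm excitation; 460/530 nm emission).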

[3] = qHTS assay to identify small molecule agonists of the NFkB signaling pathway - cell viability counter screen (AID 1159515; calls by dose curve; note: nearly all actives have a fitted effect of over 55% in size)
In short: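 NFkB-bla ME-180 cells, 2,000/well, were plated overnight at 37 C, 5% CO2, then exposed to compounds in DMSO for 5 hr. After the bla FRET read, CellTiter-Glo was added to the same wells; luminescence was read after 30 min at room temperature.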

[4] = qHTS assay to identify small molecule agonists of the endoplasmic reticulum stress response signaling pathway (AID 1159516; active = well fitted activation curve with a large enough effect in the signal ratio in the repeat runs, not every such curve was filed as active; the % refers to the signal ratio)
In short: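 CellSensor ESRE-bla HeLa cells, carrying a beta-lactamase reporter driven by the ER stress response element, were plated overnight and exposed to compounds for 5 hr at 37 C. Reporter activity was read as FRET substrate fluorescence after 2 hr at room temperature.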

[5] = qHTS assay to identify small molecule agonists of the endoplasmic reticulum stress response signaling pathway - cell viability counter screen (AID 1159517; calls by dose curve; note: nearly all actives have a fitted effect of over 50% in size)
In short: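 ESRE-bla HeLa cells, 1,500 per well, seeded overnight then treated with compounds for 5 hr at 37 C. After the beta-lactamase read, viability in the same wells is measured by CellTiter-Glo luminescence after 30 min at room temperature.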

[6] = qHTS assay to identify small molecule antagonists of the retinoid-related orphan receptor gamma (ROR-gamma) signaling pathway - cell viability counter screen (AID 1159520); note: nearly all actives have a fitted effect of over 50% in size
In short: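 Tet-on ROR gamma CHO cells were given compounds for 2 hr, then doxycycline hyclate at 1 uM final, and incubated 16 hr at 37 C. Viability was measured as ATP content by CellTiter-Glo luminescence.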

[7] = qHTS assay to identify small molecule agonists of the AP-1 signaling pathway - cell viability counter screen (AID 1159525; calls by dose curve; note: nearly all actives have a fitted effect of over 55% in size)
In short: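 AP-1-bla ME-180 cells in Opti-MEM with 0.5% dialyzed FBS, compound exposure 5 h at 37 C in 15-point titration. Viability read in the same wells as ATP content by CellTiter-Glo luminescence, normalised to tetra-n-octylammonium bromide and DMSO controls.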

[8] = qHTS assay to identify small molecule agonists of the AP-1 signaling pathway (AID 1159526; calls by dose curve)
[9] = biological target: Retinoic acid receptor RXR-alpha (Homo sapiens) (UniProt P19793); assay: qHTS assay to identify small molecule agonists of the RXR signaling pathway (AID 1159527; calls by dose curve; note: nearly all actives have a fitted effect of over 35% in size)
Sequence of Retinoic acid receptor RXR-alpha (Homo sapiens) (P19793 whole entry, looked up): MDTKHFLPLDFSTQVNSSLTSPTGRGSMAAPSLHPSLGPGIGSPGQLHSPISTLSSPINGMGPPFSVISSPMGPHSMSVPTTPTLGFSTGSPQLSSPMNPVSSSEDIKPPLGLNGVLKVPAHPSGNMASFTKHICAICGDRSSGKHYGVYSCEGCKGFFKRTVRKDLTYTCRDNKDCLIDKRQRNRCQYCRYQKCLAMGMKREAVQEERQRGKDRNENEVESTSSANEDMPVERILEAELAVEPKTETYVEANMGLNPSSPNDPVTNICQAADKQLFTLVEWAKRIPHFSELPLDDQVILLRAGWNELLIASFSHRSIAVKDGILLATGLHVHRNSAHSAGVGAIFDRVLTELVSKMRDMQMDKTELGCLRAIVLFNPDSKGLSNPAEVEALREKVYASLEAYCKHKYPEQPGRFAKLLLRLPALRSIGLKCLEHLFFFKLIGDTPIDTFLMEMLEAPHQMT
In short: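 qHTS of the Tox21 10K library in GeneBLAzer RXR-alpha HEK 293T cells carrying a beta-lactamase reporter […]; 16 hr treatment, 9-cis retinoic acid as agonist control, FRET read-out.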

[10] = qHTS assay to identify small molecule agonists of the RXR signaling pathway - cell viability counter screen (AID 1159529); note: nearly all actives have a fitted effect of over 50% in size
In short: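 Cell viability is measured by CellTiter-Glo luminescence, 30 min at room temperature, in wells already read for beta-lactamase. Engineered HEK 293T cells (RXR-alpha-UAS-bla) are dosed 16 hr at 37 C. Tetraoctyl ammonium bromide serves as positive control.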

[11] = qHTS assay to identify small molecule antagonists of the retinoic acid receptor (RAR) signaling pathway (AID 1159552; note: nearly all actives have a fitted effect of over 50% in size)
In short: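 Quantitative HTS in C3RL4 RARE-luciferase reporter cells. Compounds were added with 1 uM (final) retinol; luminescence was read after 6 hr.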

[12] = qHTS assay to identify small molecule antagonists of the estrogen related receptor (ERR) signaling pathway from Tox21 library - cell viability counter screen (AID 1224834); note: nearly all actives have a fitted effect of over 30% in size
In short: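 ERR reporter cells were plated 6 h before compound addition, then exposed to test compounds in DMSO for 17.5 h at 37 C. Viability was read as CellTiter-Fluor fluorescence after a 30-minute incubation at 37 C.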

[13] = biological target: Luciferin 4-monooxygenase (Photinus pyralis) (UniProt P08659); assay: qHTS assay to identify small molecule inhibitors of firefly luciferase (AID 1224835); note: nearly all actives have a fitted effect of over 25% in size
Sequence of Luciferin 4-monooxygenase (Photinus pyralis) (P08659 whole entry, looked up): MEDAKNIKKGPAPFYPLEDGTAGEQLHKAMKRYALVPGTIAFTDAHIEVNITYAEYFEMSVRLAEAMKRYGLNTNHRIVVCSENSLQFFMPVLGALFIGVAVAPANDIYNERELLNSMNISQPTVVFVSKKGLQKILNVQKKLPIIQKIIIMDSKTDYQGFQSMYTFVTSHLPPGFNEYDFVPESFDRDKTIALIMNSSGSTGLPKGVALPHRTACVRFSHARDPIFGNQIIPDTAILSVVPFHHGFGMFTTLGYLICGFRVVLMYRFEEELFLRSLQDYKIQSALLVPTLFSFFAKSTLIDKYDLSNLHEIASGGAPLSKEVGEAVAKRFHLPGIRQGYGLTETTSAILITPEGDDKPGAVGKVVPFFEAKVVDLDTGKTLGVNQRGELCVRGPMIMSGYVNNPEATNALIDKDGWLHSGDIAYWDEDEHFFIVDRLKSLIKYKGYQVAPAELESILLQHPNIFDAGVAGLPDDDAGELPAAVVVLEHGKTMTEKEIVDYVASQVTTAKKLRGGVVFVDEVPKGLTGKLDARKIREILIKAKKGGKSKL
In short: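 Biochemical qHTS: compounds run as interplate titrations against purified firefly enzyme, with D-luciferin and ATP each at its KM concentration. Light output recorded by CCD imaging.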

[14] = qHTS assay to identify small molecule agonists of the constitutive androstane receptor (CAR) signaling pathway - cell viability counter screen (AID 1224836); note: nearly all actives have a fitted effect of over 45% in size
In short: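 Counter screen multiplexed with the CAR reporter readout: HepG2 cells co-transfected with hCAR and the CYP2B6-2.2kb construct receive a 15-concentration compound series and 0.75 uM PK11195 (final), then CellTiter-Fluor fluorescence is read after 23 h.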

[15] = qHTS assay to identify small molecule antagonists of the constitutive androstane receptor (CAR) signaling pathway - cell viability counter screen (AID 1224837); note: nearly all actives have a fitted effect of over 45% in size
In short: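 HepG2 cells stably expressing hCAR and a CYP2B6-2.2kb reporter were plated and pre-incubated 4 hr at 37 C/5% CO2, then given compounds at 15 concentrations plus 50 nM CITCO (final). After 23 hr, viability was read by CellTiter-Fluor fluorescence.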

[16] = biological target: Nuclear receptor ROR-gamma (Homo sapiens) (UniProt P51449); assay: qHTS assay to identify small molecule antagonists of the retinoid-related orphan receptor gamma (ROR-gamma) signaling pathway (AID 1159521)
In short: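 RORγ antagonism is scored from reduced reporter luminescence in Tet-on CHO cells. Induction used 1 uM final doxycycline hyclate for 16 h at 37 C, following a 2 h compound exposure.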

[17] = qHTS assay to identify small molecule agonists of the retinoic acid receptor (RAR) signaling pathway (AID 1159553); details: C3RL4 RARE luciferase reporter, agonist, 6 h; activation: at 73.3 µM (top of the series) unless noted
In short: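 C3RL4 cells carrying a RARE luciferase reporter were plated overnight at 37 C, then exposed to compounds in DMSO for 6 hr at 37 C and 5% CO2. Luminescence was read 30 min after luciferase reagent addition at room temperature.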

[18] = qHTS assay to identify small molecule antagonists of the retinoid acid receptor (RAR) signaling pathway - cell viability counter screen (AID 1159551); note: nearly all actives have a fitted effect of over 35% in size
In short: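 C3RL4 cells were seeded overnight at 37 C, then treated with compounds plus 1 uM (final) retinol for 6 h at 37 C. Viability was read as ATP by CellTiter-Glo luminescence after 30 min at room temperature.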

Measured: Potency

C#CCN(C)[C@H](C)Cc1ccccc1
not listed: [16] | [17] | [18]
inactive: all other assays above

CCCCCCCCCCCC#N
not listed: [4] | [11] | [14] | [17] | [18]
inactive: all other assays above

CCOP(=S)(OCC)SCCSCC
not listed: [4] | [14] | [18]
inactive: all other assays above

c1cc2c3c(cccc3c1)CC2
not listed: [4] | [14]
inactive: all other assays above

CC(C)NC(=O)N1CC(=O)N(c2cc(Cl)cc(Cl)c2)C1=O
not listed: [4] | [11] | [17] | [18]
inactive: all other assays above

Clc1cccc(Cl)c1Cl
not listed: [2]
inactive: all other assays above

COCCl
not listed: [4]
inactive: all other assays above

CC(C)(Cl)Cl
not listed: [14] | [16] | [18]
inactive: all other assays above

BrCCBr
not listed: [4] | [14]
inactive: all other assays above
